# Measured values as given in publication PMC11006913.
# Numbering of substitutions follows the chain as printed.
# How the values were obtained:
# Test in all cases: PBM; 200 nM protein, PBS
# Conditions in all cases: dsDNA, one strand shown
# HOXB9 [1] = molecular target: HOXB9 (Homo sapiens, UniProt P17482 171-250, T197M)
# HOXC9 [2] = molecular target: HOXC9 (Homo sapiens, UniProt P31274 178-260, K195R)
# PAX4 [3] = molecular target: T1, PAX4 (Homo sapiens, UniProt O43316 9-242)
# T1 sequence: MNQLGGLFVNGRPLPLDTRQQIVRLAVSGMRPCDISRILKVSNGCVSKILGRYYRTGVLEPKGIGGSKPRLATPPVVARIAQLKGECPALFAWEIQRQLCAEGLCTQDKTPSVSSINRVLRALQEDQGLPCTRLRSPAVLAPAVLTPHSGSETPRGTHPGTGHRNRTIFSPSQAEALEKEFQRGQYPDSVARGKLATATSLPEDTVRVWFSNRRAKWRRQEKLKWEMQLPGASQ
# HOXB9 [4] = molecular target: HOXB9 (Homo sapiens, UniProt P17482 171-250)
# Sequence of HOXB9 (Homo sapiens, UniProt P17482 171-250) (P17482 171-250): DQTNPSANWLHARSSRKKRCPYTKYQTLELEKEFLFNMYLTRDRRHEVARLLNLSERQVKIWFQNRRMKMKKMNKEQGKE
# HOXC9 [5] = molecular target: HOXC9 (Homo sapiens, UniProt P31274 178-260)
# Sequence of HOXC9 (Homo sapiens, UniProt P31274 178-260) (P31274 178-260): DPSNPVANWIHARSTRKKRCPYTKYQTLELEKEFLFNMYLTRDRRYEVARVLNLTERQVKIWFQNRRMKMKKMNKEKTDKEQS
# HOXC9 [6] = molecular target: HOXC9 (Homo sapiens, UniProt P31274 178-260, R193K)
# Sequence of HOXC9 (Homo sapiens, UniProt P31274 178-260, R193K) (P31274 178-260 R193K): as the sequence (P31274 178-260) above, with R16K counted along it
# HOXC10 = HOXC10 (Homo sapiens, UniProt Q9NYD6 254-340, K271E)
# Sequence of HOXC10 (Q9NYD6 254-340 K271E): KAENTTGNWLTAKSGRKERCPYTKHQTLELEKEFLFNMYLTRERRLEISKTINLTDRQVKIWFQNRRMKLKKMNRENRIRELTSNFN
# HOXB9 [7] = molecular target: HOXB9 (Homo sapiens, UniProt P17482 171-250, R186Q)
# Sequence of HOXB9 (Homo sapiens, UniProt P17482 171-250, R186Q) (P17482 171-250 R186Q): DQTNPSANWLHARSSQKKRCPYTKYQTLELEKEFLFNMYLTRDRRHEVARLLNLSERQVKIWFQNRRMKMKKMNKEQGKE
# HOXC9 [8] = molecular target: HOXC9 (Homo sapiens, UniProt P31274 178-260, R222W)
# Sequence of HOXC9 (Homo sapiens, UniProt P31274 178-260, R222W) (P31274 178-260 R222W): as the sequence (P31274 178-260) above, with R45W counted along it
# PAX4 [9] = molecular target: T2, PAX4 (Homo sapiens, UniProt O43316 9-242, R227W)
# T2 sequence: T1 sequence with R219W
# VENTX = molecular target: T3, VENTX (Homo sapiens, UniProt O95231 78-163)
# T3 sequence: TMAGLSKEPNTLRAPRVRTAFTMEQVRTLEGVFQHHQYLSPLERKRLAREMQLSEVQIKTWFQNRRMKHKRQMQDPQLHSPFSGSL
# VAX1 = VAX1 (Homo sapiens, UniProt Q5SQQ9 86-172)
# Sequence of VAX1 (Q5SQQ9 86-172): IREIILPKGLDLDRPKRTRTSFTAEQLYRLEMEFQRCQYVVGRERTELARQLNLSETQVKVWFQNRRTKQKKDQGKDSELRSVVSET
# HOXA7 [10] = molecular target: HOXA7 (Homo sapiens, UniProt P31268 116-202)
# Sequence of HOXA7 (Homo sapiens, UniProt P31268 116-202) (P31268 116-202): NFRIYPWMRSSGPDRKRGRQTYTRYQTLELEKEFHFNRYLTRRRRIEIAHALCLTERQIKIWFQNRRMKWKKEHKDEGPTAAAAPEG
# HOXA7 [11] = molecular target: HOXA7 (Homo sapiens, UniProt P31268 116-202, W177C)
# Sequence of HOXA7 (Homo sapiens, UniProt P31268 116-202, W177C) (P31268 116-202 W177C): as the sequence (P31268 116-202) above, with W62C counted along it
# HOXB6 = HOXB6 (Homo sapiens, UniProt P17509 132-218)
# Sequence of HOXB6 (P17509 132-218): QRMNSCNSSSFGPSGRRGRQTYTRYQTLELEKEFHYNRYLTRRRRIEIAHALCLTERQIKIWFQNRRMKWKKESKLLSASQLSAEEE
# HOXA2 [12] = molecular target: HOXA2 (Homo sapiens, UniProt O43364 129-215, Y150S)
# Sequence of HOXA2 (Homo sapiens, UniProt O43364 129-215, Y150S) (O43364 129-215 Y150S): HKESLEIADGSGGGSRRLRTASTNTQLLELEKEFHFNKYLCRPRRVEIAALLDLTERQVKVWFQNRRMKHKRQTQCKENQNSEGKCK
# HOXA2 [13] = molecular target: HOXA2 (Homo sapiens, UniProt O43364 129-215)
# Sequence of HOXA2 (Homo sapiens, UniProt O43364 129-215) (O43364 129-215): as the sequence (O43364 129-215 Y150S) above, with S22Y counted along it
# HOXA4 [14] = molecular target: HOXA4 (Homo sapiens, UniProt Q00056 201-287, W262R)
# Sequence of HOXA4 (Homo sapiens, UniProt Q00056 201-287, W262R) (Q00056 201-287 W262R): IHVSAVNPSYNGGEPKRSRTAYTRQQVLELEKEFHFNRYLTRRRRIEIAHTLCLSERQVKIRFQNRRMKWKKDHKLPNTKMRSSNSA
# HOXA4 [15] = molecular target: HOXA4 (Homo sapiens, UniProt Q00056 201-287)
# Sequence of HOXA4 (Homo sapiens, UniProt Q00056 201-287) (Q00056 201-287): as the sequence (Q00056 201-287 W262R) above, with R62W counted along it
# Sequence of HOXB9 (Homo sapiens, UniProt P17482 171-250, T197M) (P17482 171-250 T197M): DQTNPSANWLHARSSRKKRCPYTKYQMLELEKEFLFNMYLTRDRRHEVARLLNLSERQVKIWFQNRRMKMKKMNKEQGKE
# Sequence of HOXC9 (Homo sapiens, UniProt P31274 178-260, K195R) (P31274 178-260 K195R): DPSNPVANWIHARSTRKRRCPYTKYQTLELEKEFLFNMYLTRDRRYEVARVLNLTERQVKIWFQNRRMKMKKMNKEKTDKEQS
sequence,measurement,setting,value
AATTAAAT,binding signal,HOXB9 [1],"10 upbm affinity estimate (log intensity, higher = more binding, comparable within an allelic series)"
same,binding signal,HOXC9 [2],"12.5 upbm affinity estimate (log intensity, higher = more binding, comparable within an allelic series)"
same,binding signal,PAX4 [3],"12.3 upbm affinity estimate (log intensity, higher = more binding, comparable within an allelic series)"
same,binding signal,HOXB9 [4],"11.8 upbm affinity estimate (log intensity, higher = more binding, comparable within an allelic series)"
same,binding signal,HOXC9 [5],"12.5 upbm affinity estimate (log intensity, higher = more binding, comparable within an allelic series)"
same,binding signal,HOXC9 [6],"12.6 upbm affinity estimate (log intensity, higher = more binding, comparable within an allelic series)"
same,binding signal,HOXC10,"11.9 upbm affinity estimate (log intensity, higher = more binding, comparable within an allelic series)"
same,binding signal,HOXB9 [7],"11.5 upbm affinity estimate (log intensity, higher = more binding, comparable within an allelic series)"
same,binding signal,HOXC9 [8],"11.2 upbm affinity estimate (log intensity, higher = more binding, comparable within an allelic series)"
same,binding signal,PAX4 [9],"11.1 upbm affinity estimate (log intensity, higher = more binding, comparable within an allelic series)"
AATTAGCG,binding signal,VENTX,"12.3 upbm affinity estimate (log intensity, higher = more binding, comparable within an allelic series)"
same,binding signal,PAX4 [3],"12.4 upbm affinity estimate (log intensity, higher = more binding, comparable within an allelic series)"
same,binding signal,VAX1,"12.6 upbm affinity estimate (log intensity, higher = more binding, comparable within an allelic series)"
same,binding signal,PAX4 [9],"11 upbm affinity estimate (log intensity, higher = more binding, comparable within an allelic series)"
GACAATTA,binding signal,HOXB9 [1],"9.97 upbm affinity estimate (log intensity, higher = more binding, comparable within an allelic series)"
same,binding signal,HOXA7 [10],"11.2 upbm affinity estimate (log intensity, higher = more binding, comparable within an allelic series)"
same,binding signal,HOXA7 [11],"8.85 upbm affinity estimate (log intensity, higher = more binding, comparable within an allelic series)"
same,binding signal,HOXB6,"11.7 upbm affinity estimate (log intensity, higher = more binding, comparable within an allelic series)"
CAATTACA,binding signal,HOXB6,"11.4 upbm affinity estimate (log intensity, higher = more binding, comparable within an allelic series)"
AATTAGTG,binding signal,VENTX,"12.3 upbm affinity estimate (log intensity, higher = more binding, comparable within an allelic series)"
same,binding signal,PAX4 [3],"12.4 upbm affinity estimate (log intensity, higher = more binding, comparable within an allelic series)"
same,binding signal,VAX1,"12.8 upbm affinity estimate (log intensity, higher = more binding, comparable within an allelic series)"
same,binding signal,PAX4 [9],"11.1 upbm affinity estimate (log intensity, higher = more binding, comparable within an allelic series)"
same,binding signal,HOXA2 [12],"10.8 upbm affinity estimate (log intensity, higher = more binding, comparable within an allelic series)"
same,binding signal,HOXA2 [13],"12.2 upbm affinity estimate (log intensity, higher = more binding, comparable within an allelic series)"
CCTTCGAG,binding signal,HOXB9 [1],"8.5 upbm affinity estimate (log intensity, higher = more binding, comparable within an allelic series)"
same,binding signal,HOXB9 [4],"8.46 upbm affinity estimate (log intensity, higher = more binding, comparable within an allelic series)"
same,binding signal,HOXB9 [7],"8.5 upbm affinity estimate (log intensity, higher = more binding, comparable within an allelic series)"
CAAATTAA,binding signal,PAX4 [3],"12.4 upbm affinity estimate (log intensity, higher = more binding, comparable within an allelic series)"
same,binding signal,PAX4 [9],"11 upbm affinity estimate (log intensity, higher = more binding, comparable within an allelic series)"
AATTAACG,binding signal,PAX4 [3],"12.2 upbm affinity estimate (log intensity, higher = more binding, comparable within an allelic series)"
same,binding signal,PAX4 [9],"10.9 upbm affinity estimate (log intensity, higher = more binding, comparable within an allelic series)"
CAATTAGG,binding signal,VENTX,"12.7 upbm affinity estimate (log intensity, higher = more binding, comparable within an allelic series)"
same,binding signal,VAX1,"12.9 upbm affinity estimate (log intensity, higher = more binding, comparable within an allelic series)"
same,binding signal,HOXA2 [12],"10.8 upbm affinity estimate (log intensity, higher = more binding, comparable within an allelic series)"
same,binding signal,HOXA2 [13],"12.1 upbm affinity estimate (log intensity, higher = more binding, comparable within an allelic series)"
CCGAGCGG,binding signal,HOXA4 [14],"9.72 upbm affinity estimate (log intensity, higher = more binding, comparable within an allelic series)"
same,binding signal,HOXA4 [15],"9.77 upbm affinity estimate (log intensity, higher = more binding, comparable within an allelic series)"
CCCAATTA,binding signal,VENTX,"12.4 upbm affinity estimate (log intensity, higher = more binding, comparable within an allelic series)"
same,binding signal,PAX4 [3],"12.1 upbm affinity estimate (log intensity, higher = more binding, comparable within an allelic series)"
same,binding signal,VAX1,"12.7 upbm affinity estimate (log intensity, higher = more binding, comparable within an allelic series)"
same,binding signal,PAX4 [9],"10.7 upbm affinity estimate (log intensity, higher = more binding, comparable within an allelic series)"
CAATTAGA,binding signal,VAX1,"12.6 upbm affinity estimate (log intensity, higher = more binding, comparable within an allelic series)"
AATTAGAT,binding signal,PAX4 [3],"12.2 upbm affinity estimate (log intensity, higher = more binding, comparable within an allelic series)"
same,binding signal,PAX4 [9],"10.9 upbm affinity estimate (log intensity, higher = more binding, comparable within an allelic series)"
CAATTATA,binding signal,HOXB9 [1],"10.1 upbm affinity estimate (log intensity, higher = more binding, comparable within an allelic series)"
same,binding signal,HOXC9 [2],"12.5 upbm affinity estimate (log intensity, higher = more binding, comparable within an allelic series)"
same,binding signal,HOXA7 [10],"11.4 upbm affinity estimate (log intensity, higher = more binding, comparable within an allelic series)"
same,binding signal,HOXA7 [11],"8.95 upbm affinity estimate (log intensity, higher = more binding, comparable within an allelic series)"
same,binding signal,HOXB6,"11.9 upbm affinity estimate (log intensity, higher = more binding, comparable within an allelic series)"
GCCAATTA,binding signal,VENTX,"12.5 upbm affinity estimate (log intensity, higher = more binding, comparable within an allelic series)"
same,binding signal,VAX1,"12.8 upbm affinity estimate (log intensity, higher = more binding, comparable within an allelic series)"
CGCAATTA,binding signal,HOXA7 [10],"11.2 upbm affinity estimate (log intensity, higher = more binding, comparable within an allelic series)"
same,binding signal,HOXA2 [12],"10.7 upbm affinity estimate (log intensity, higher = more binding, comparable within an allelic series)"
same,binding signal,HOXA7 [11],"8.67 upbm affinity estimate (log intensity, higher = more binding, comparable within an allelic series)"
same,binding signal,HOXA2 [13],"12.1 upbm affinity estimate (log intensity, higher = more binding, comparable within an allelic series)"
same,binding signal,HOXB6,"11.7 upbm affinity estimate (log intensity, higher = more binding, comparable within an allelic series)"
AAGCTGGC,binding signal,HOXA7 [10],"8.32 upbm affinity estimate (log intensity, higher = more binding, comparable within an allelic series)"
same,binding signal,HOXA7 [11],"8.3 upbm affinity estimate (log intensity, higher = more binding, comparable within an allelic series)"
